Measured values: PubChem BioAssay AID2462 (Broad Institute, 2010)
The whole screen tested about 330,000 compounds, of which about 220 (0.067%) were called active. The sample holds actives, similar compounds and a random draw of the others, so the mix is not that of the screen.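 Rule for the calls: active = over half of replicate activation scores above 10%, or exactly half above 10 with the replicate mean above 10; inconclusive = replicate mean below 10 yet half the replicates above 10; inactive = over half of replicates below 10.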

Assay: caspase 3/7 activation in MEF A1-2A-BIM cells, primary screen, A1 inhibitor project, cell-based, luminescence, HTS (AID 2462)
Conditions: Caspase-Glo 3/7 luminescence, 3 h, stronger effect = higher value, percent of clofoctol response, vehicle zero, concentration not given here

SMILES	caspase activation
CC1CCc2[nH]c3ccc(C(=O)N(C)CC(=O)Nc4cccc(F)c4)cc3c2C1 (configuration not stated)	0.268% (inactive)
ON=C1/C(=N\O)CC2(C/C1=N/O)OCCO2	0.622% (inactive)
CCOC(=O)c1sc(N)c(C#N)c1COC(=O)C1=COCCO1	0.458% (inactive)
COc1cccc(NC(=O)CN(C)C(C)C(=O)Nc2ccc(C#N)cc2)c1 (configuration not stated)	0.554% (inactive)
CCOC(=O)CSc1ccccn1	-0.651% (inactive)
CCC(C)N(C(=O)COC(=O)C1C(C(=O)OC)=C(C)NC(C)=C1C(=O)OC)C1CCS(=O)(=O)C1 (configuration not stated)	-0.124% (inactive)
O=C1CCC(C(=O)N2CCC(O)(c3ccccc3)CC2)CN1CCc1ccccc1 (configuration not stated)	0.199% (inactive)
O=C(c1cc2ccccc2o1)N1CCN(S(=O)(=O)c2ccc(Cl)s2)CC1	-0.105% (inactive)
O=[N+]([O-])C(=c1ccc2c(c1)N1C3=C(CCCC3)CC3CCCCC31N=2)[N+](=O)[O-] (configuration not stated)	6.39% (active)
O=C1CCC(C(=O)N2CCCCO2)CN1Cc1cccc(C(F)(F)F)c1 (configuration not stated)	0.28% (inactive)
CCOC(=O)C1=C(CN2CCc3ccccc32)NC(=O)NC1c1cc(C)ccc1C (configuration not stated)	-0.324% (inactive)
CCC1CCCCN1CCCNC(=O)c1cc2c(Cl)nc3ccccc3c2s1 (configuration not stated)	-0.978% (inactive)
CC(=O)Nc1cccc(NC(=O)c2ccc3c(c2)CCN3S(C)(=O)=O)c1	0.604% (inactive)
Cc1[nH]n(-c2ccccc2)c(=O)c1CCOC(=O)c1ccc(C(F)(F)F)cc1	0.514% (inactive)
Cc1cccc(C(=O)NCc2nnc(SC(C)C(=O)Nc3nnc(C)s3)n2C)c1 (configuration not stated)	0.308% (inactive)
Cc1ccccc1N1CCN(C2CCCN(C(=O)c3ocnc3C)C2)CC1 (configuration not stated)	0.888% (inactive)
Cc1cccc(OCCNC(=S)NC(=O)c2cccnc2)c1	0.352% (inactive)
CCOc1ccc(NC(=O)c2ccc(CSc3nnnn3C)cc2)cc1	-1.46% (inactive)
CC(=O)Nc1ccc(C(=O)OCC(=O)Nc2ccc([N+](=O)[O-])cc2C(F)(F)F)cc1	0.347% (inactive)
O=c1c(-c2ccccc2Cl)c[nH]n1-c1ccccc1	-1.88% (inactive)
Cc1ccc(CC2C(=O)N(c3ccc(F)cc3)C(=O)C2C)cc1 (configuration not stated)	0.618% (inactive)
Cc1ccc(S(=O)(=O)N2CCN(C(=O)CN3C(=O)NC(C)(c4ccc(Cl)cc4)C3=O)CC2)c(C)c1 (configuration not stated)	-0.688% (inactive)
O=[N+]([O-])/C=C/c1ccc2c(ccn2Cc2ccccc2)c1	9.93% (active)

SMILES	caspase activation
CSc1nnnn1-c1c(C)cc(C)cc1C	-0.157% (inactive)
COc1cc2c(cc1NC(=O)COC(=O)/C=C/c1ccccc1)oc1ccccc12	8.52% (active)
COC(=O)Nc1ncc(CN2CCCCC2)s1	0.0297% (inactive)
C=CCOc1c(CNn2cn[nH]c2=S)cccc1OC	0.398% (inactive)
CCCc1ccc(OCc2ccc(C(=O)N/N=C/c3cccc([N+](=O)[O-])c3)o2)c(OC)c1	16.1% (active)
COc1ccc(CNC(=O)c2cc(C(=O)C3CC3)c[nH]2)cc1	-0.0151% (inactive)
Nc1ccccc1SC(C[N+](=O)[O-])c1ccccc1 (configuration not stated)	9.45% (active)
CC(C)(C)OC(=O)N[C@H](C(=O)OC(C)(C)C)c1ccc(Br)cc1	-0.98% (inactive)
Cc1ccc(N/N=C2\COC(C)(C)CC2=O)cc1	0.0616% (inactive)
Cc1ccc(NCc2n[nH]c(=S)n2-c2ccccc2)cc1Cl	-0.072% (inactive)
CCOC(=O)c1c(NC(=O)CCCN2CCOCC2)sc2c1CC(C)(C)OC2	-0.683% (inactive)
O=C(Nc1ccc(Cl)c(Cl)c1)c1ccccc1NC(=O)C1CC=CCC1C(=O)O (configuration not stated)	-2.01% (inactive)
COc1ccc(N2C(=O)/C(=C\c3ccco3)N=C2SCC(N)=O)cc1Cl	-0.66% (inactive)
O=S(=O)(Nc1ccc(-c2ccc(N3CCOCC3)nn2)cc1)c1cc(Cl)ccc1Cl	0.476% (inactive)
COc1cc(C2C(N3C(=O)c4ccccc4C3=O)C(=O)N2c2ccc(C)c(C)c2)cc(OC)c1OC (configuration not stated)	0.266% (inactive)
O=C(O)c1cc2ccccc2c(=O)s1	1.64% (inactive)
Cc1ccc(-n2ncc3c2CC(C)(C)CC3NC(=O)CCc2cnn(C)c2)cc1 (configuration not stated)	0.222% (inactive)
COc1cc2c(cc1NC(=O)CN1CCN(S(=O)(=O)c3ccc(F)cc3)CC1)oc1ccccc12	-0.105% (inactive)
COC(=O)[C@H]1Cc2cnoc2C[C@]1(C)C(=O)O	-0.157% (inactive)
O=C1CC(Cc2ccccc2)C(=O)N1c1ccc(Cl)cn1 (configuration not stated)	-0.386% (inactive)
O=C(NCCN1CCN(C(=O)c2cccc([N+](=O)[O-])c2)CC1)C(=O)NCc1ccc(Cl)cc1	-0.117% (inactive)
NC(=O)C1CCCN(CC(=O)N2CCN(c3ccccc3)CC2)C1 (configuration not stated)	-0.0385% (inactive)
CCOc1ccc(Br)cc1S(=O)(=O)Nc1ccc(S(=O)(=O)Nc2cc(C)on2)cc1	1.21% (inactive)

SMILES	caspase activation
CCN(CC(=O)Nc1ccc(OC)cc1)C(=O)CSCc1ccc(C)cc1	-0.709% (inactive)
COc1ccc(-c2cnc(SCCNC(=O)c3ccc4c(c3)OCO4)[nH]2)cc1	1.35% (inactive)
O=C(Cn1ccc2cc(S(=O)(=O)N3CCCC3)ccc21)NCc1ccccc1	-0.143% (inactive)
O=C(NCCc1ccco1)C(=O)NCCC1CCCCN1S(=O)(=O)c1ccccc1 (configuration not stated)	0.605% (inactive)
CC(=O)Nc1ccc(Sc2ccccc2C(=O)N2CCCC2)cn1	0.126% (inactive)
Cc1ccc(NC(=O)c2ccc(Oc3ncccn3)cc2)cc1	-1.4% (inactive)
CCCS(=O)(=O)N1CCN=C1SCc1cccc(F)c1	-0.156% (inactive)
COc1cc2c(cc1OC)C(C(=O)Nc1cc(C)c(OC)c(C)c1)CC(=O)N2 (configuration not stated)	0.803% (inactive)
COc1ccc(Nc2ccc([N+](=O)[O-])cn2)cn1	-0.342% (inactive)
Cc1cccc(NS(=O)(=O)c2ccc(C)c(C(=O)NCC(c3ccccc3)N(C)C)c2)c1 (configuration not stated)	1.2% (inactive)
Cc1cc(NC(=O)CSc2nc3ccccc3n2CC(C)C)no1	0.633% (inactive)
COCCNc1ccc(-c2n[nH]c(=O)c3ccccc23)cc1[N+](=O)[O-]	-1.33% (inactive)
COc1cccc(NC(=O)CN(C)C(=O)/C=C/c2cc(OC)ccc2OC)c1	-0.126% (inactive)
Cc1c(Cl)cccc1NC(=O)CSc1ccc(-c2cccnc2)nn1	0.424% (inactive)
COc1cccc(NC(=O)Cn2c3ccc(F)cc3c3nc4n(c(=O)c32)CCS4)c1	-1.98% (inactive)
CC(C)(C)N(Cc1ccccc1)C(=O)COC(=O)CCc1c[nH]c2ccccc12	-1% (inactive)
CC(NCC(=O)Nc1ccccc1C(=O)NC1CC1)c1ccccc1Cl (configuration not stated)	0.355% (inactive)
CNC(=O)COc1ccc(S(=O)(=O)Nc2ccccc2)cc1	-0.951% (inactive)
O=C(NC1CCCCC1)C1CCC(CNS(=O)(=O)c2ccccc2)CC1 (configuration not stated)	0.134% (inactive)
COc1ccc(OC)c(/C=C/C(=O)c2ccc3c(c2)OCO3)c1	-0.508% (inactive)
Cc1ccc(CNC(=O)C2CCCN2C(=O)NCc2ccccc2)cc1 (configuration not stated)	0.299% (inactive)
